# Records with an inconclusive call do not appear. Unmarked numbers belong to inactive results. Active and inactive are the calls of the source. Calls follow the shape of the dose curve; as a rule, active = well fitted activation curve with a large enough effect in the repeat runs; inconclusive = weak or mixed curves; inactive = flat fitted curve, though single readings scatter. Positions of bridges follow the written chain, without caps; N, C: chain ends. Non-standard residues stand in square brackets, D forms with d. Residues, ends and D or L forms follow the SMILES beside them. hArg = N=C(N)NCCCC[C@H](N)C(=O)O; Mpa = O=C(O)CCS
# Test: A CellTox Green Cytotoxicity Assay to monitor cytotoxicity in HEK293 cells - 32 hour (AID 1224881); also: nearly all actives have a fitted effect of over 40% in size
# Details: CellTox Green fluorescence; series mostly up to 76.8 µM; cytotoxicity increase: at the top concentration
# From the text: National Center for Advancing Translational Sciences [NCATS]
# NIH Chemical Genomics Center [NCGC]
# U.S. Environmental Protection Agency [EPA]
# National Institutes of Environmental Health Sciences [NIEHS]
# National Toxicology Program [NTP]
# Cell-based models are critical for drug discovery. Determining the natural cytotoxic effects resulting from test compounds is an essential research activity. A CellTox Green Cytotoxicity Assay to monitor cytotoxicity in real time of continues cell culture during 40 hours of the compound treatment was used to screen Tox21 10K library compounds in Hek293 cells. CellTox Green Cytotoxicity Assay is a nonlytic, homogeneous, biofluorescent method to measure cytotoxicity in cell culture after experimental manipulation. The assay system uses a proprietary asymmetric cyanine dye that is excluded from viable cells but preferentially stains the dead cell's DNA. […] Viable cells produce no appreciable increases in fluorescence. Therefore, the fluorescence signal produced by the binding interaction with dead cell DNA is proportional to cytotoxicity.
# The mixture of Hek293 cell suspension and reagents were dispensed at 600cells/6 ul/well in 1536-well tissue culture treated black solid bottom plates using a Multidrop dispenser. After the assay plates were incubated at a 37 C/5% CO2 incubator for 5 hours, 23 nL of compounds dissolved in DMSO, positive and negative controls was transferred to the assay plate by a pintool work station. The plates were incubated at 37 C for 40 hours. The fluorescence intensity were measured at 0h, 8h, 16h, 24h, 32h and 40h time points using ViewLux plate reader during compound treatment.
# % is scaled to controls: 0 for no effect and ±100 for the full control effect; potency is read from the fitted curve at half-maximal effect.
Structure (SMILES),cytotoxicity increase,Potency
OC[C@H]1O[C@@H](O[C@@H]2[C@@H](CO)O[C@](O)(CO)[C@H]2O)[C@H](O)[C@@H](O)[C@H]1O,-4.71% [at 35.3 µM],–
CC1(C)Cc2cccc(N)c2O1,2.4%,–
CCCCCCCCCOC(=O)c1ccccc1C(=O)OCCCCCCCCC,-1.65%,–
ONc1ccccc1,28.5%,–
CC(C)CCOC(=O)c1ccccc1,17.9%,–
CCC(C)C(C)=O (stereo not given),8.49%,–
CC(C)COC(=O)c1ccccc1,17.6%,–
NC(=O)[C@@H]1CSSCCC(=O)N[C@@H](CCCCN=C(N)N)C(=O)NCC(=O)N[C@@H](CC(=O)O)C(=O)N[C@@H](Cc2c[nH]c3ccccc23)C(=O)N2CCC[C@H]2C(=O)N1 ([Mpa][hArg]GDWPC-NH2; disulfide 1-7),-5.73% [at 35.3 µM],–
CC1(C)CC(OC(=O)CCCCCCCCC(=O)OC2CC(C)(C)NC(C)(C)C2)CC(C)(C)N1,-5.67% [at 15.8 µM],–
CCC(=O)Oc1ccc2c(c1)CC[C@@H]1[C@@H]2CC[C@@]2(C)[C@H]1C[C@@H](OC(=O)CC)[C@@H]2OC(=O)CC,6.16% [at 35.3 µM],–
CC(=O)O[C@H]1C[C@@H]2CC[C@@]1(C)C2(C)C,4.49%,–
CC(C)NC(=O)c1ccc(C=O)cc1,-11.5% [at 35.3 µM],–
CN(C)CCCO[C@@H]1[C@H]2OC(C)(C)O[C@H]2O[C@@H]1C(O)CO (stereo not given in full),-8.41% [at 35.3 µM],–
CCCCOCCOC(=O)COc1ccc(Cl)cc1Cl,0.0536%,–
O=C(O)CSCC(=O)NC1CCSC1=O (stereo not given),2.84% [at 35.3 µM],–
CCC[C@@H]1C[C@@H](C(=O)N[C@@H]([C@H]2O[C@H](SC)[C@H](O)[C@@H](O)[C@H]2O)[C@@H](C)O)N(C)C1,0.169% [at 35.3 µM],–
CCCCSCCCC,-5.65%,–
CCC(C(=O)OCCN1CCOC(c2ccccc2)C1C)c1ccccc1 (stereo not given),-0.284% [at 35.3 µM],–
CCn1cc(C(=O)O)c(=O)c2cnc(N3CCCC3)nc21,4.33% [at 6.97 µM],–
Cc1ccc(C(=O)O)cc1[N+](=O)[O-],-2.08%,–

Structure (SMILES),cytotoxicity increase,Potency
[O-][n+]1cccc(/C(Cl)=N/OC[C@@H](O)CN2CCCCC2)c1,9.69% [at 35.3 µM],–
CC1CC(=O)CC(C)(C)C1 (stereo not given),-0.308%,–
CCCCCCC1(C)CCC(=O)O1 (stereo not given),-0.319%,–
CC(=O)C(C)O (stereo not given),-13.8%,–
Cn1c(=O)c2[nH]c(Br)nc2n(C)c1=O,-9.28% [at 35.3 µM],–
CC(=O)OC1CCCCC1C(C)(C)C (stereo not given),-22.3%,–
CC(=O)CC(=O)OC(C)(C)C,3.05%,–
Nc1nnnn1-c1ccccc1,-3.39% [at 35.3 µM],–
O=C(CN1CCNCC1)NC1CCCCC1,-1.91% [at 35.3 µM],–
CCCCOC(=O)[C@H](C)O,-0.869%,–
C=CCCCCCCCCC(=O)OCCCC,10.7%,–
CN(C)CCN(C)CCO,-18.3%,–
O=C1CCC(=O)N1Cl,-1.45%,–
O=C1CCCCO1,-7.1%,–
C=CCCCCCCCC,-0.705%,–
C=CCOC(=O)CCCCCC,2.14%,–
C=CCSSCCC,1.13%,–
O=C[O][Al]([O]C=O)[O]C=O,-1.67%,–
CC/C(C)=N\O[Si](C)(O/N=C(\C)CC)O/N=C(\C)CC,1.39%,–
CCCC(=O)OC/C=C(\C)CCC=C(C)C,–,49 µM (active)
